IDE act = human IDE activators in live cells, primary screen, fluorescence polarization, HEK cells, FAbeta-B substrate | Insulin-degrading enzyme (Homo sapiens), P14735 | FAbeta-B cleavage; 0% vehicle, 100% cell-free pure enzyme wells | activation, % at 5.96 µM | 340,000 tested, 0.073% active | AID 493087, 2011;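 active means activation above the mean of all tested compounds plus 3 SD, set per screening campaign, cut at about 17% in these data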
Target sequence (P14735 whole entry, looked up): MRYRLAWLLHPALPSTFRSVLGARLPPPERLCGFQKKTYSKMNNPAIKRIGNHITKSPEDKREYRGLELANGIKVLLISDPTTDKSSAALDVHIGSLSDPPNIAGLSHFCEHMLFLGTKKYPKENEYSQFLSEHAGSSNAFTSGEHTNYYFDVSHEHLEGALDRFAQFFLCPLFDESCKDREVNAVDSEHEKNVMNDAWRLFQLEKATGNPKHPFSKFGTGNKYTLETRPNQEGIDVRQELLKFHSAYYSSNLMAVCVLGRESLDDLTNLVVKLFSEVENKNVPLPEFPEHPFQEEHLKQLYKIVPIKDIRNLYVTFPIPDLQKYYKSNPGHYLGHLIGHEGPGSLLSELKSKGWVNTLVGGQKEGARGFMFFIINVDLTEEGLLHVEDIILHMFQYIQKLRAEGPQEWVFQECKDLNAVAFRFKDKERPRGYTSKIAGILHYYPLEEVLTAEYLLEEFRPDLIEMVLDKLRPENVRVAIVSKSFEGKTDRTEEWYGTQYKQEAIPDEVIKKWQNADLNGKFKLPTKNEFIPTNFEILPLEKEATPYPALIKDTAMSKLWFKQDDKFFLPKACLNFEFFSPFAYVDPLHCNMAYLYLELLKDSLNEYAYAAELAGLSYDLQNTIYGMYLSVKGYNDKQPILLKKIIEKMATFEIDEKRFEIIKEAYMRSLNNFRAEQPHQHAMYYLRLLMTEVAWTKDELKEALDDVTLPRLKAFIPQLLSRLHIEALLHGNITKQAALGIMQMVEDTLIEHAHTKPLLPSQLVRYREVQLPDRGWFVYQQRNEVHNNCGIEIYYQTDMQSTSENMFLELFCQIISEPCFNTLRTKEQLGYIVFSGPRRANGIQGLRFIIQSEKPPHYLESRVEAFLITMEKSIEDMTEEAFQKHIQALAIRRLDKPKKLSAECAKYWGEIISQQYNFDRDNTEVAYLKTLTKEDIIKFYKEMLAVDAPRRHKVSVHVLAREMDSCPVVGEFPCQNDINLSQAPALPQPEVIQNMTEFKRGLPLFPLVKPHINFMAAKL
PKA-R2B act = activators of PKA-R2B holoenzyme, primary screen, biochemical, fluorescence polarization, Cy5-IP20, human | activation, % at 11.4 µM | PKA-R2B holoenzyme dissociation; R2B truncated from residue 108, S112A mutant; 0% DMSO only, 100% 113 µM cGMP | AID 504700, 2011 | 340,000 tested, 0.079% active;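 active means activation above a cutoff set at the mean over all compounds plus 3 SD, cut at about 18% in these data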;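 further: higher means more holoenzyme dissociation and a rise in polarization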
IDE inh = human IDE inhibitors in live cells, primary screen, fluorescence polarization, HEK cells, FAbetaB substrate. inhibition, % at 5.59 µM. 320,000 tested, 0.41% active. Insulin-degrading enzyme (Homo sapiens), P14735. AID 434962, 2010. FAbetaB cleavage;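 active means percent inhibition above the average of all tested compounds plus 3 SD, set per screening campaign, cut at about 16% in these data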;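 further: IDE supplied by intact live HEK cells; FP after avidin binding of uncleaved biotin substrate so inhibition keeps polarization high; 0% = DMSO wells and 100% = 60 µM reference IDE inhibitor Ii1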
PKA-R1A activ = activators of PKA-R1A holoenzyme, primary screen, biochemical, fluorescence polarization, Cy5-IP20, bovine R1A, mouse PKAc; PKA-R1A dissociation; scaled: DMSO 0%, 113 µM cGMP 100%; activation, % at 11.4 µM; 340,000 tested, 0.083% active; AID 504707, 2011;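 active means percent activation above the mean of all tested compounds plus 3 SD, cut at about 19% in these data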;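 further: higher means more PKAc released from R1A so a rise in polarization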
Rin1-Abl PPI inh = inhibitors of Rin1-Abl protein binding, primary screen, biochemical, TR-FRET; 360,000 tested, 0.4% active; AID 588664, 2011; inhibition, % at 7.35 µM; in the data active means inhibition above about 5%, passing the limit was not always enough
E coli Lon inh = inhibitors of E. coli Lon protease, primary screen, biochemical, fluorescence polarization | P0A9M0 | purified E. coli Lon protease | inhibition, % at 7.94 µM | 360,000 tested, 0.42% active; in the data active means inhibition above about 13%, passing the limit was not always enough;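 further: 0% = enzyme with probe and DMSO and 100% = no enzyme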
IDE inh confirm = human IDE inhibitors in live cells, confirmation, fluorescence polarization, HEK cells, FAbetaB substrate; 1,200 tested, 51% active; shares compounds with IDE inh; FAbetaB cleavage; AID 435028, 2010; inhibition, % at 5.59 µM;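 active means mean inhibition across triplicate wells above the cutoff set by the earlier primary insulin-degrading enzyme screen, cut at about 16% in these data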;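 further: 0% = DMSO wells and 100% = 60 µM reference IDE inhibitor Ii1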
HEK cytotox = cytotoxicity in HEK cells, cytotoxicity control for IDE inhibitor project, cell-based, luminescence; shares compounds with IDE inh; HEK293 cytotoxicity, ATP luminescence; inhibition, % at 5.59 µM; 1,200 tested, 28% active; in the data active means inhibition above about 22%;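 further: 0% = vehicle wells and 100% = reference cytotoxic drug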
* marks the source's active call; other numbers are inactive results; i = inactive; / = no result shown. Compounds with a hit are over-represented: about 1.3% of the library has one in this group of screens.

SMILES | IDE act | PKA-R2B act | IDE inh | PKA-R1A activ | Rin1-Abl PPI inh | E coli Lon inh | IDE inh confirm | HEK cytotox
CCC(C)C(=O)Nc1nc(C)c(-c2csc(Nc3ccc(Cl)cc3)n2)s1 (stereo unspecified) | 0.7 | -3.8 | 1.1 | -7.4 | -3.2 | -24.6 | / | /
CC(=O)NNC(=O)c1cc2sccc2s1 | -3.6 | -12.2 | -4.3 | 6.6 | -0.4 | -8.6 | / | /
COCCNC(=O)NC(=O)CN1C(=O)NC(Cc2c[nH]c3ccccc23)C1=O (stereo unspecified) | 4.3 | -1.4 | 8.7 | 6.8 | 0.5 | 2.5 | / | /
CCCc1cc(C(=O)Nc2ccc(C(=O)c3ccccc3)cc2)n(C)n1 | -10.7 | 2.1 | 18.8* | -3.7 | -3.2 | -6.3 | 3.6 | 23.1*
C=CCN1C(=O)/C(=C/c2ccc(O)cc2)S/C1=N/c1nccs1 | -111.3 | -8.7 | 118.6* | -6.7 | -1.7 | -217.2 | 93.5* | 20.1
Cc1ccc(S(=O)(=O)Nc2cc(C(C(=O)OC(C)C)C(=O)C(F)(F)F)c(O)c3ccccc23)c(C)c1 (stereo unspecified) | -1.7 | -7.1 | 21.5* | -0.5 | 1.6 | 8.5 | 3.5 | 16.1
COc1cc(/C=C(/C#N)c2ccccc2F)ccc1OCc1ccccc1 | -5.8 | -0.5 | 0.8 | -7.7 | -1.2 | 0.7 | / | /
O=[N+]([O-])c1cccc(COc2ncnc3cc([N+](=O)[O-])ccc23)c1 | -5.9 | -9.3 | -2.1 | -2.1 | -2.9 | 7.8 | / | /
S=c1[nH]nc(-c2cc(-c3ccccc3)n[nH]2)n1/N=C/c1ccccc1 | -3.4 | -4.2 | 1.3 | -3.6 | -1.2 | 3.1 | / | /
CCOC(=O)CCCc1sc(N)nc1-c1[nH]c(=O)[nH]c1C | -2.9 | -4.1 | 9.9 | -0.6 | 62.6* | 1.5 | / | /
O=C(CNC(=O)c1sc2ccccc2c1Cl)NCc1cccnc1 | -15.9 | 1.0 | 18.8* | -3.6 | -9.4 | 8.2 | 7.3 | 8.8
Fc1cccc(C[n+]2csc3ccccc32)c1 | -38.2 | 1.0 | 22.4* | 2.4 | 6.2 | -14.7 | 10.7 | 12.4
NC(=O)C1CCN(C(c2ccccc2F)c2nnnn2Cc2ccco2)CC1 (stereo unspecified) | 3.1 | 4.8 | 8.3 | -0.4 | -0.6 | 0.8 | / | /
CCn1c(=O)c(C(=O)CN2CCCc3ccccc32)c(N)n(Cc2ccccc2)c1=O | -3.8 | 9.2 | 36.6* | -2.9 | -3.5 | -32.7 | 10.3 | 16.6
O=C1N(C2CCCC2)C[C@@H]2C[C@@H](c3cccn3-c3nccs3)N3CCC[C@@]123 | 0.5 | 4.0 | 5.4 | -0.9 | -2.0 | -0.6 | / | /
O=S(=O)(Nc1ccc(S(=O)(=O)Nc2ncccn2)cc1)c1ccccc1 | 0.4 | 4.6 | -1.6 | -3.1 | 2.9 | -6.6 | / | /
COc1ccc(-n2c(Cc3cccn3C)nnc2SCC(=O)Nc2cccc(Cl)c2)cc1 | 6.7 | 7.8 | 6.8 | -0.3 | 2.3 | -2.3 | / | /
CCOC(=O)c1ccc(NC(=O)CSc2nc3sc(C(=O)O)c(C)c3c(=O)[nH]2)cc1 | -3.8 | -11.3 | 3.5 | -1.1 | -1.5 | 1.6 | / | /
CCc1cccc(Nc2cnn(C34C[C@@H]5C[C@@H](CC(CC(=O)O)(C5)C3)C4)c(=O)c2Cl)c1 | -22.3 | 0.4 | 20.9* | -0.5 | 3.6 | -4.5 | / | /
CCCN1C(=O)/C(=C\C=C2/Sc3ccccc3N2CCO)SC1=S | -17.4 | -8.2 | 10.5 | -7.5 | -0.4 | -32.8 | / | /
COc1ccccc1C1/C(=C(/O)c2ccc(Cl)cc2)C(=O)C(=O)N1CCN1CCOCC1 (stereo unspecified) | 3.7 | -2.6 | -1.4 | -7.2 | 2.8 | -4.7 | / | /
COc1cc(/C=C(\C#N)c2nc3ccccc3o2)ccc1O | -223.7 | -10.2 | 87.6* | 0.1 | -4.8 | i | 83.9* | 18.1
CN(C)c1ccc(/C=C2\Oc3ccc(C#Cc4cccc(N)c4)cc3C2=O)cc1 | -48.8 | 3.6 | 43.8* | -7.2 | 0.9 | i | 49.0* | 14.5
O=C1/C(=C/c2ccccc2)Nc2ccccc21 | -12.6 | -8.6 | 27.9* | -12.0 | -3.2 | 0.0 | 32.0* | 5.5
CC(=O)c1sc(N/N=C\c2c(O)ccc3ccccc23)nc1C | -13.5 | -5.2 | 23.3* | -10.6 | -2.4 | -264.2 | 38.7* | 38.5*
SMILES | IDE act | PKA-R2B act | IDE inh | PKA-R1A activ | Rin1-Abl PPI inh | E coli Lon inh | IDE inh confirm | HEK cytotox
Cc1ccccc1S(=O)(=O)Cc1ccc(C(=O)N2CCN(c3cccc(C)c3C)CC2)o1 | -5.7 | -3.8 | 16.7* | -3.6 | 3.4 | -11.0 | 5.9 | 68.9*
CCCCCCCC/C=C\CCCCCCCC(=O)NCCc1ccc(O)c(O)c1 | 17.4* | -4.0 | -2.5 | -7.4 | 8.0 | 7.7 | / | /
O=c1[nH]c2ccccc2c(O)c1O | -46.8 | -5.6 | 62.1* | -1.5 | 20.5* | 8.1 | 64.7* | 18.5
Cc1ccc([N+](=O)[O-])cc1Nc1nc(N2CCCC2)nc(N2CCCC2)n1 | 5.8 | -12.6 | -0.1 | 3.1 | 0.8 | -4.5 | / | /
O=C(NCC1CCCO1)c1cc2cc(Cl)ccc2[nH]1 (stereo unspecified) | 2.1 | -3.0 | 0.3 | -7.3 | -0.5 | -9.3 | / | /
O=c1cc(-c2ccccc2)oc2cc(O)c(O)c(O)c12 | -4.4 | 6.8 | 7.5 | -2.8 | 20.6* | -0.9 | / | /
O=C(c1cc(S(=O)(=O)N2CCCCC2)c(Cl)cc1N1CCOCC1)N1CCOCC1 | -0.6 | -3.3 | -1.6 | 5.2 | -1.1 | -4.3 | / | /
COC(=O)C1=C(C)N(Cc2ccccc2)C(=NCc2cccc(C(F)(F)F)c2)N[C@H]1c1cccc(C(F)(F)F)c1 | 28.8* | -14.4 | 5.1 | -6.0 | -0.7 | -4.1 | / | /
CCCCN(CC)CCCNC(=O)c1cc2c(=O)n(CC)c3ccccc3c2s1 | 3.5 | 0.2 | 2.9 | 12.2 | -4.4 | -1.3 | / | /
N#C/C(=C\c1ccc(O)cc1)c1nc2ccccc2o1 | -123.6 | 3.8 | 42.8* | -12.8 | -2.5 | -193.0 | 118.6* | 13.5
N#CC1=C(SCC(=O)c2cc3ccccc3oc2=O)NC(=O)C(C#N)C12CCCC2 (stereo unspecified) | -22.2 | 1.1 | 21.1* | 7.3 | 2.7 | -225.4 | 9.4 | 11.8
Cc1cccc2cc(-c3nc4ccc(C(=O)O)cc4[nH]3)c(=O)oc12 | 0.1 | 14.3 | -2.1 | 1.6 | 0.4 | -5.5 | / | /
